Data from PubChem BioAssay AID1159580 (chemical genetic matrix, 2015).
Where “and” joins values, the source holds several entries; their conditions need not be identical. Equal entries are not always repeated. Among all 5,500 compounds or so, about 2,000 (36%) were called active. About 18% were inconclusive and are not listed. No stated cut-off is given here; in the data, active means normalized growth mostly below about 0.91 (no sharp cut-off); inconclusive means no clear call, values can overlap the other calls; inactive means mostly above about 0.92. The list shows a part of the results.

Assay: chemical genetic growth profiling, strain panel (AID 1159580);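 further: tested at 20 µM; growth read once vehicle control cultures reached saturation at 30 °C; 1 = growth at the plate median or of vehicle wells; lower values mean less growth of the strain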
Settings: growth OD

Measured: normalized growth

C[N+]1(CCCCC[N+]2(C)CCCC2)CCCC1
inactive: S. cerevisiae deletion strains, locus YJR043C, strain POL32, hits give low values 1.01 | S. cerevisiae deletion strains, locus YJR075W, strain HOC1, hits give low values 1.02 and 0.994 | S. cerevisiae deletion strains, locus YKL009W, strain mrt4, hits give low values 1.04 | S. cerevisiae deletion strains, locus YKL068W, hits give low values 1.01 | S. cerevisiae deletion strains, locus YKL085W, strain MDH1 (second series), hits give low values 1.01 | S. cerevisiae deletion strains, locus YKL085W, strain MDH1, hits give low values 1.01 | S. cerevisiae deletion strains, locus YKL160W, strain elf1, hits give low values 1.01 | S. cerevisiae deletion strains, locus YKL190W, strain CNB1, hits give low values 1.01 | S. cerevisiae deletion strains, locus YKR001C, strain vps1, hits give low values 1.01 | S. cerevisiae deletion strains, locus YKR026C, strain gcn3, hits give low values 1 | S. cerevisiae deletion strains, locus YKR091W, strain srl3, hits give low values 1 | S. cerevisiae deletion strains, locus YLL001W, strain dnm1, hits give low values 1 | S. cerevisiae deletion strains, locus YLL026W, hits give low values 0.992 | S. cerevisiae deletion strains, locus YLL041C, strain sdh2, hits give low values 0.999 | S. cerevisiae deletion strains, locus YLR027C, strain aat2, hits give low values 0.992 | S. cerevisiae deletion strains, locus YLR039C, strain RIC1, hits give low values 1.02 | S. cerevisiae deletion strains, locus YLR058C, strain SHM2, hits give low values 1.01 | S. cerevisiae deletion strains, locus YLR102C, strain apc9, hits give low values 1.02 | S. cerevisiae deletion strains, locus YLR221C, strain rsa3, hits give low values 1 | S. cerevisiae deletion strains, locus YLR258W, strain gsy2, hits give low values 0.998 | S. cerevisiae deletion strains, locus YLR262C, strain YPT6 (second series), hits give low values 1.03 | S. cerevisiae deletion strains, locus YLR262C, strain YPT6, hits give low values 1.03 | S. cerevisiae deletion strains, locus YLR268W, strain sec22, hits give low values 1.03 | S. cerevisiae deletion strains, locus YLR320W, strain mms22, hits give low values 0.993 | S. cerevisiae deletion strains, locus YLR330W, strain CHS5, hits give low values 1 | S. cerevisiae deletion strains, locus YLR342W, strain FKS1 (second series), hits give low values 1.01 | S. cerevisiae deletion strains, locus YLR342W, strain FKS1, hits give low values 0.995 | S. cerevisiae deletion strains, locus YLR357W, strain rsc2, hits give low values 0.963 | S. cerevisiae deletion strains, locus YLR370C, strain arc18, hits give low values 1 | S. cerevisiae deletion strains, locus YLR371W, strain rom2, hits give low values 1.03 | S. cerevisiae deletion strains, locus YLR384C, strain iki3, hits give low values 0.992 | S. cerevisiae deletion strains, locus YLR418C, strain cdc73, hits give low values 1.02 | S. cerevisiae deletion strains, locus YML016C, strain PPZ1, hits give low values 1.01 | S. cerevisiae deletion strains, locus YML032C, strain rad52, hits give low values 1.03 | S. cerevisiae deletion strains, locus YML120C, strain ndi1, hits give low values 0.99 | S. cerevisiae deletion strains, locus YML124C, strain tub3, hits give low values 1.02 | S. cerevisiae deletion strains, locus YMR058W, strain fet3, hits give low values 0.999 | S. cerevisiae deletion strains, locus YMR078C, strain ctf18, hits give low values 1.03 | S. cerevisiae deletion strains, locus YMR125W, strain sto1, hits give low values 0.979 | S. cerevisiae deletion strains, locus YMR129W, hits give low values 0.999 | S. cerevisiae deletion strains, locus YMR205C, strain PFK2, hits give low values 1.01 | S. cerevisiae deletion strains, locus YMR223W, strain ubp8, hits give low values 1 | S. cerevisiae deletion strains, locus YMR231W, strain pep5, hits give low values 0.993 | S. cerevisiae deletion strains, locus YMR263W, strain SAP30, hits give low values 1.01 | S. cerevisiae deletion strains, locus YMR307W, strain GAS1, hits give low values 1 and 1.02 | S. cerevisiae deletion strains, locus YNL067W, strain RPL9B, hits give low values 1.02 | S. cerevisiae deletion strains, locus YNL071W, strain lat1, hits give low values 0.997 | S. cerevisiae deletion strains, locus YNL128W, strain TEP1, hits give low values 1.01 | S. cerevisiae deletion strains, locus YNL153C, strain GIM3, hits give low values 1.01 and 1.02 | S. cerevisiae deletion strains, locus YNL175C, strain NOP13, hits give low values 0.993 | S. cerevisiae deletion strains, locus YNL197C, strain WHI3, hits give low values 0.982 | S. cerevisiae deletion strains, locus YNL209W, strain ssb2, hits give low values 0.995 | S. cerevisiae deletion strains, locus YNL224C, strain SQS1, hits give low values 0.988 | S. cerevisiae deletion strains, locus YNL233W, strain BNI4, hits give low values 1.01 | S. cerevisiae deletion strains, locus YNL248C, strain rpa49, hits give low values 0.996 | S. cerevisiae deletion strains, locus YNL250W, strain rad50, hits give low values 1.02 | S. cerevisiae deletion strains, locus YNL271C, strain bni1, hits give low values 1.01 | S. cerevisiae deletion strains, locus YNL298W, strain CLA4, hits give low values 1.02 | S. cerevisiae deletion strains, locus YNL307C, strain MCK1, hits give low values 1.03 | S. cerevisiae deletion strains, locus YNL322C, strain KRE1 (second series), hits give low values 0.998 | S. cerevisiae deletion strains, locus YNL322C, strain KRE1, hits give low values 1 | S. cerevisiae deletion strains, locus YNR049C, strain mso1, hits give low values 0.994 | S. cerevisiae deletion strains, locus YNR052C, strain pop2, hits give low values 1.02 | S. cerevisiae deletion strains, locus YOL006C, strain TOP1, hits give low values 1.04 | S. cerevisiae deletion strains, locus YOL012C, strain htz1 1.04 | S. cerevisiae deletion strains, locus YOL147C, strain pex11, hits give low values 1.02 | S. cerevisiae deletion strains, locus YOR001W, strain rrp6, hits give low values 0.995 | S. cerevisiae deletion strains, locus YOR061W, strain CKA2, hits give low values 1.01 | S. cerevisiae deletion strains, locus YOR069W, strain VPS5, hits give low values 1 | S. cerevisiae deletion strains, locus YOR070C, strain gyp1, hits give low values 0.998 | S. cerevisiae deletion strains, locus YOR080W, strain dia2, hits give low values 0.987 | S. cerevisiae deletion strains, locus YOR083W, strain WHI5 (second series), hits give low values 1.01 | S. cerevisiae deletion strains, locus YOR083W, strain WHI5, hits give low values 0.993 | S. cerevisiae deletion strains, locus YOR106W, strain vam3, hits give low values 1.01 | S. cerevisiae deletion strains, locus YOR136W, strain idh2, hits give low values 1.01 | S. cerevisiae deletion strains, locus YOR144C, strain elg1, hits give low values 1.02 | S. cerevisiae deletion strains, locus YOR184W, strain ser1, hits give low values 1.03 | S. cerevisiae deletion strains, locus YOR265W, strain rbl2, hits give low values 0.994 | S. cerevisiae deletion strains, locus YOR270C, strain vph1, hits give low values 1.02 | S. cerevisiae deletion strains, locus YOR290C, strain snf2, hits give low values 0.996 | S. cerevisiae deletion strains, locus YOR316C, strain cot1, hits give low values 1.01 | S. cerevisiae deletion strains, locus YPL051W, strain arl3, hits give low values 0.999 | S. cerevisiae deletion strains, locus YPL055C, strain LGE1, hits give low values 1.03 | S. cerevisiae deletion strains, locus YPL078C, strain atp4, hits give low values 0.997 | S. cerevisiae deletion strains, locus YPL106C, strain sse1, hits give low values 0.985 | S. cerevisiae deletion strains, locus YPL240C, strain hsp82, hits give low values 0.982 | S. cerevisiae deletion strains, locus YPL241C, strain CIN2, hits give low values 1.01 and 0.991 | S. cerevisiae deletion strains, locus YPR119W, strain clb2, hits give low values 1.02 | S. cerevisiae deletion strains, locus YPR141C, strain kar3, hits give low values 1.01 | S. cerevisiae deletion strains, locus YPR163C, strain tif3, hits give low values 1.02 | S. cerevisiae deletion strains, locus YPR167C, strain met16, hits give low values 1.01 | S. cerevisiae deletion strains, strain wtn01, hits give low values 1.01 | S. cerevisiae strains, strain wild type, hits give low values 1.01
